Source: PubChem BioAssay
Shown is part of a subset that was picked to be rich in hits.
IDH1 R132H inh: blocks human IDH1 R132H reductase activity | O75874 | diaphorase/resazurin fluorescence, 60 min | inhibition, % at 10 µM | hit rate 0.18% among 70,000 | AID 624101; in the data active means inhibition above about 34%;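 further: 0% = DMSO and 100% = no enzyme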
Target sequence (O75874 whole entry R132H): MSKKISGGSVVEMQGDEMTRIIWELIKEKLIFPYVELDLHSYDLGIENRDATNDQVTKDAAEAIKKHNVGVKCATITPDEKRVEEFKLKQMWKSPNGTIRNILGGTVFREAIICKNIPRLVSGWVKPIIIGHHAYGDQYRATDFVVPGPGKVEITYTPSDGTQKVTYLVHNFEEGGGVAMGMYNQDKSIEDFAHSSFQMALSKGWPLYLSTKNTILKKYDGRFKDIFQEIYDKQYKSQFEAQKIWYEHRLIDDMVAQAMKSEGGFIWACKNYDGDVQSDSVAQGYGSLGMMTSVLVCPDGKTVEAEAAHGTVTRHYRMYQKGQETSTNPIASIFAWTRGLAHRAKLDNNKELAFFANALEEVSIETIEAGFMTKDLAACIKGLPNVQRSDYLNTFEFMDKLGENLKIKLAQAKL
The depositor's hits bear a star.

For CC(C)(C)ONC(=O)CN=[N+]=[N-] the results were IDH1 R132H inh 0.3.
Screening N#CC(C#N)=Cc1ccc(O)cc1 returned IDH1 R132H inh 0.6.
N#CC(C#N)=Cc1cc(O)c(O)c(O)c1 was read as IDH1 R132H inh 33.3*.
